Out of some 52,000 compounds screened, about 4,300 (8.3%) were called active. This excerpt belongs to a sample that is enriched for actives. Unmarked numbers belong to inactive results. No stated cut-off is given here; in the data, active means survival mostly below about 52% (no sharp cut-off); inactive means mostly above about 56%.

The subject of this test is DeltatarO mutant. The test can be described thus: growth inhibition of S. aureus wild type versus tarO mutant, primary screen, teichoic acid synthesis inhibitors, RN4220, OD600 (AID 463173). To be noted: OD600, 18 h, stronger effect = lower value, screened at 18.75 µg/mL (by protocol).
`Cc1nc2ccn(Cc3ccco3)c(=O)c2cc1C(=O)NCc1ccccc1`: the survival is 79%.

For `COCCn1c(=O)[nH]c2cc(C(=O)N3CCN(c4ccc(F)cc4)CC3)ccc2c1=O`, the survival is 70%.

Turning to `COc1ccc(Cl)cc1Nc1ccc2cc(S(=O)(=O)N3CCCCC3)ccc2n1`, the survival is 83%.

On to `O=C(CN1C(=O)CCSc2ccc(S(=O)(=O)N3CCCC3)cc21)Nc1cccc(F)c1`, for which the survival was 72%.

On to `CC(C)CC(=O)Nc1nnc(S(=O)(=O)N2CCc3ccccc32)s1`, for which the survival was 74%.

For `O=C(CCn1cccn1)Nc1ccc(Br)cc1F`, the survival is 93%.

In the case of `CCc1ccc(S(=O)(=O)Nc2cc(-c3cn4ccccc4n3)ccc2C)cc1`, the survival was 74%.

As for `CCOc1ccc(CN2C(=O)c3ccccc3Sc3ccc(C(=O)NCCc4ccccc4)cc32)cc1`, the survival is 58%.

In the case of `Cn1c(=O)oc2cc(S(=O)(=O)N3CCC(C(=O)N4CCN(c5ccccc5F)CC4)CC3)ccc21`, the survival is 80%.

As to `CCC(C)NC(=O)C1CCN(C(=O)c2cc3sccc3n2Cc2ccc(Cl)cc2)CC1` (stereo not given), the survival is 45% (active).

As to `Cc1ccc(NC(=O)CSc2nc3ccccc3nc2Cc2ccccc2)c(Cl)c1`, the survival was 99%.

For the molecule `Cc1nc2nc(C)c(NS(=O)(=O)c3ccc(CC(C)C)cc3)c(=O)n2[nH]1`, the survival is 89%.

For `COc1ccc(-c2cc(C(F)(F)F)n3nc(C(=O)Nc4cccc(Cl)c4Cl)cc3n2)cc1OC`, the survival was 123%.

For `CCc1cc2c(cc3c(=O)n(CC(=O)N4CCC(C)CC4)nc(CC)n32)s1`, the survival was 41% (active).

As for `CCOc1ccccc1Nc1cc(-c2ccccc2)nc(C)n1`, the survival is 60%.

Turning to `CCOc1ccc(NC(=O)c2c(NC(=O)c3ccccc3F)sc3c2CCC3)cc1`, the survival is 155%.

As for `CCOC(=O)c1c(C)oc2ncnc(NCCCN3CCN(c4cc(C)ccc4C)CC3)c12`, the survival was 101%.

As to `CCCCCN1C(C(=O)c2ccccc2)=C(NC(C)=O)c2ccccc2S1(=O)=O`, the survival is 58%.

With `CCOC(=O)c1ccc(NC(=O)CC2C(=O)N(c3ccc(F)cc3)C(=O)N2Cc2ccc3c(c2)OCO3)cc1` (stereo not given), the survival is 116%.

With `COc1ccc(N2CCN(S(=O)(=O)CCNC(=O)c3ccc(OC(C)C)cc3)CC2)cc1`, the survival is 78%.

Regarding `CCCc1nc2sc3c(N4CCCCC4)ncnc3c2c2c1CCCC2`, the survival was 12% (active).

Regarding `CC1=C(C(=O)Nc2ccc(C)cc2C)C(c2cccn2C)n2ncnc2N1` (stereo not given), the survival is 91%.

Regarding `COc1ccc(C(=O)NCc2ccc3c(c2)CCN3C(=O)c2ccc(C)cc2)cc1`, the survival was 82%.

For `CCOC(=O)c1ccc(NC(=O)NCCOCCn2c(=O)oc3ccccc32)cc1`, the survival was 77%.

As for `Cc1ccc(NCc2ccccc2-c2nnc(-c3ccccc3Cl)o2)c(C)c1`, the survival is 83%.

Consider `C=CCc1ccccc1OCCSc1nc(-c2ccccc2F)nc2cc(=O)[nH]n12`, for which the survival is 99%.

As to `COc1cccc(-c2nc(CS(=O)(=O)CC(=O)Nc3cccc(C(C)=O)c3)c(C)o2)c1`, the survival was 71%.

As for `CCc1cc(C(=O)Nc2sc(C)c(CC)c2C#N)no1`, the survival was 35% (active).

`Cc1cc(N2CCC(C)CC2)nc2ccc(NC(=O)CCC(=O)N3CCN(c4cccc(C(F)(F)F)c4)CC3)cc12`: the survival is 31% (active).

Turning to `Cc1ccc(C(=O)Nc2ccc(C(=O)O)cc2)cc1S(=O)(=O)Nc1ccccc1`, the survival is 74%.

For the molecule `Cn1c(SCc2ccc(F)cc2)nc2ccc(C(=O)NCc3cccc(Cl)c3)cc21`, the survival is 56% (active).

Take `Cc1ccc(Nc2c(-c3ccc(C)cc3)nc3c(C)cccn23)cc1`: the survival is 9% (active).

On to `CCN1C(=C(C#N)C#N)C=Cc2cc(C)ccc21`, for which the survival was 70%.

As for `Cc1c(Cl)cccc1-n1ncc(C(=O)N2CCOCC2)c1C1CCN(C(=O)OC(C)(C)C)CC1`, the survival is 103%.

On to `CCOc1ccc(C2CC(=O)c3c([nH]c(C(=O)OCCOc4ccccc4)c3C)C2)cc1` (stereo not given), for which the survival was 72%.

In the case of `Clc1ccc(-c2nc3ncccn3c2Nc2ccc3c(c2)OCCO3)cc1`, the survival is 89%.

With `O=C(NC1CCCC1)c1ccc(CSc2nc3ccncc3n2Cc2cccc(F)c2)cc1`, the survival is 60%.

On to `CC(C)Oc1ccc(CNC(=O)c2ccc(CS(=O)c3cccc(Cl)c3)o2)cc1` (stereo not given), for which the survival is 52% (active).

Take `CCCNC(=O)N(C)c1ncnnc1NC`: the survival was 98%.

On to `Cc1nn(C(=O)c2ccc(Cl)cc2)c(C)c1S(=O)(=O)N1CCCCCC1`, for which the survival is 80%.

For `CCOC(=O)c1ccccc1NC(=O)c1nn(C)c2c1COc1ccccc1-2`, the survival was 59%.

With `COc1ccc(OC)c(CCNC(=O)c2ccc3[nH]c(C)c(C)c3c2)c1`, the survival is 107%.

Consider `O=C(Cc1ccccc1)Nc1sc2c(c1C(=O)Nc1ccccc1Cl)CCCCC2`, for which the survival is 47%.

Take `CCCn1c(-c2cccc(Br)c2)nc2ccccc21`: the survival was -4% (active).

As to `CCCNS(=O)(=O)c1ccc2[nH]c(=O)[nH]c2c1`, the survival is 96%.

Turning to `Oc1c(C(c2ccccc2)N2CCOCC2)sc2nc(-c3ccco3)nn12` (stereo not given), the survival is 69%.

For `CCCSc1ncc(Cl)c(C(=O)Nc2ccc(S(=O)(=O)N3CCCCC3C)cc2)n1` (stereo not given), the survival was 51%.

In the case of `COc1ccc(-c2nc3cc(NC(=O)COc4ccc(C)c(C)c4)ccc3o2)cc1`, the survival is 84%.

As to `COc1ccc(Cn2c(C(=O)O)c(CNCc3cccc(OC)c3)c3ccc(C)cc32)cc1`, the survival was 74%.

Turning to `CCCOc1ccc(-c2cc(C(F)(F)F)c(C#N)c(SCCC(=O)O)n2)cc1`, the survival is 29% (active).

On to `CC(C)OC(=O)CSc1n[nH]c(-c2cccnc2)n1`, for which the survival is 108%.

As to `CC1=C(C(=O)Nc2ccc(C)cc2Cl)C2(CCCCCC2)OC1=O`, the survival is 89%.

For `CCOC(=O)c1cnc2ccccc2c1NCCc1ccc(OC)c(OC)c1`, the survival was 33% (active).

Regarding `O=C(/C=C/c1ccco1)NC(=S)Nc1ccccc1O`, the survival is 100%.

Regarding `CCN(C(=O)CSc1nc2ccccc2n1CC(=O)Nc1cccc(C#N)c1)c1ccccc1`, the survival is 122%.

Regarding `CCC(=O)Nc1ccccc1-c1nc2ccccc2n(C(CC)C(=O)Nc2cccc(Cl)c2)c1=O` (stereo not given), the survival is 24% (active).

For the molecule `Fc1cccc(CSc2ccc(-c3cccs3)nn2)c1`, the survival is 94%.

For `CC(=O)c1cccc(NC(=O)c2ccc3nc(Cc4ccccc4)oc3c2)c1`, the survival was 63%.

On to `COC(=O)c1ccccc1NC(=O)CN1C(=O)COc2ccc(Cl)cc21`, for which the survival was 38% (active).

As for `O=C(NCc1ccccc1F)C(=O)NCC(c1cccs1)S(=O)(=O)c1cccs1` (stereo not given), the survival was 83%.

Source of the values: PubChem BioAssay AID463173 (ICCB-Longwood Screening Facility, Harvard Medical School, 2010).
